Compounds with a hit are over-represented: about 15% of the library has one in this group of screens.
SARS PLpro yeast – blocks SARS-CoV papain-like protease in a yeast assay. S. cerevisiae expressing SARS-CoV PLpro, growth rescue. Potency, µM (doses to about 32.9 µM), without a hit: at the top dose activity, positive = growth rescue, hits mostly activators. actives 0.19% (n = 330,000); calls by dose curve; note: potency is the fitted concentration of half-maximal effect; 0% is about no effect; nearly all actives have a fitted effect of over 55% in size
Sm TGR inh – S. mansoni TGR enzyme inhibition | Potency, µM (series often up to 114 µM), without a hit: at the highest dose activity change, negative = inhibition, most hits filed as inhibitors | AID 485364 | purified TGR, DTNB reduction, TNB absorbance 405 nm | actives 3% (n = 360,000) | Q962Y6; note: potency is the fitted concentration of half-maximal effect; % is set by controls: 0 for no effect and ±100 for the full control effect; nearly all actives have a fitted effect of over 60% in size
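TGR 20 nM + NADPH 100 uM (dispensed conc.), cpd preinc 15 min RT; start with NADPH (500 uM addition) then DTNB (15 mM addition). Kinetic TNB absorbance, 405 nm filter. Four-parameter Hill fit across titration.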
HCV inh – blocks hepatitis C virus; Huh7.5.1 HCVcc-Cre infection, luciferase reporter, 44 h; Potency, µM (highest dose often 41.8 µM), for the others: top-dose activity change, negative = inhibition, usual class: inhibitors; actives 3.4% (n = 340,000); note: potency is the fitted concentration of half-maximal effect; % is set by controls: 0 for no effect and ±100 for the full control effect
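HCVcc-Cre virus at an moi near 0.5 was added right after compound to cells cultured 4 h from seeding (1,000 cells/well). Luciferase activity was determined 44 h later, 15 min after substrate addition at RT.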
Pf growth 96h – P. falciparum growth inhibition at 96 hour, primary screen for plastid delayed-death inhibitors; Potency, µM (titrated, usually from 28.7 µM), for the others: at the top dose activity change, negative = inhibition, actives largely listed as inhibitors; P. falciparum luciferase reporter growth, 96 h; actives 6.9% (n = 320,000); note: potency is the fitted concentration of half-maximal effect; % is set by controls: 0 for no effect and ±100 for the full control effect
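Infected RBCs, 2% Hct / 0.05% parasitemia final; luciferase-reporter P. falciparum; cpd 96 h, 37 C, 5% CO2; luciferase detection reagent; luminescence.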
HCMV inh – human cytomegalovirus inhibition; activity change, negative = inhibition, % at 57.5 µM; actives 4.5% (n = 410,000); AID 1259415; HFF cells, HCMV-luciferase reporter, 72 h; active compounds read low; in the data active = activity change below about -60%; inconclusive = no clear call, values can overlap the other calls; inactive = above about -39%; note: % is set by controls: 0 for no effect and ±100 for the full control effect
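HFF cells seeded 16 h at 37C, treated with compounds, infected with luciferase-reporter HCMV at MOI 1 PFU/cell; luciferase read at 72 h post infection, normalized to buffer-only and Salinomycin controls.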
Pf growth 48h – P. falciparum growth inhibition at 48 hours (one generation). P. falciparum luciferase growth in erythrocytes, 48 h. Potency, µM (doses to about 28.7 µM), inactives show at the highest dose activity change, negative = inhibition, most hits filed as inhibitors. actives 5.9% (n = 310,000); note: potency is the fitted concentration of half-maximal effect; % is set by controls: 0 for no effect and ±100 for the full control effect
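Luciferase-expressing P. falciparum in infected erythrocytes (2% hematocrit, 0.1% parasitemia final) in RPMI 1640/0.5% Albumax were exposed to compound for 48 hours at 37 C, 5% CO2; growth read as luminescence.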
* marks the source's active call; other numbers are inactive results; i = inactive; ? = inconclusive; nt = no result given; [ ] = another dose, or the depositor's remark. Unless noted, calls come from the whole dose curve; as a rule, active = well fitted curve in the direction sought with a large enough effect; inconclusive = small, poorly fitted or top-dose-only effect, or another doubt; inactive = no such curve, though single readings can be large; an effect the other way counts as inactive or inconclusive.

SMILES | SARS PLpro yeast | Sm TGR inh | HCV inh | Pf growth 96h | HCMV inh | Pf growth 48h
COc1ccc(N2C(=O)C(CC(=O)Nc3ccc(Cl)cc3)N(Cc3ccc4c(c3)OCO4)C2=O)cc1 (stereo unspecified) | nt | 1.3% | nt | nt | -1.6 | nt
C[C@@H]1C[C@H](Nc2ccccc2)c2ccccc2N1C(=O)c1cccnc1 | -0.5% | 3.6% | ? | -23.4% | -20.1 | -26.7%
CC(NC(=O)/C(=C/c1ccc(OC(F)F)cc1)c1ccccc1)c1ccccc1 (stereo unspecified) | -56.8% | 8.1% | ? | ? | -79.3* | -18.6%
Cc1cc(C)c(C(=O)c2ccc(C(=O)NC(C)(C)C)cc2)c(C)c1 | -2.3% | -1.1% | ? | 3.29µM* | 4.0 | nt
c1cncc(N=c2scc(-c3cccc4ccccc34)n2CCCn2ccnc2)c1 | 8.1% | -9.4% | ? | 9.28µM* | ? | 9.28µM*
COc1ccc(N/C=C/c2nc(SC)nnc2C)cc1 | 1.1% | 5.6% | -10.1% | ? | -86.2* | -11.6%[5.75 µM]
CC(=O)Nc1cc(-c2ccccc2CN(C)C)cn2c(-c3ccc(F)c(Cl)c3)cnc12 | nt | nt | nt | nt | -1.9 | nt
N#Cc1nc(-c2ccc(OCc3ccccc3)cc2)oc1NCCCn1ccnc1 | -8.8% | -5.7% | ? | 14.8%[5.75 µM] | -23.8 | 2.94µM*
CCc1ccc(C(=O)NC(=S)Nc2ccc(N3CCOCC3)cc2)cc1 | 0.3% | ? | ? | ? | -89.3* | ?
CC1=CC(C)(C)n2c(O)c(N=NC(N)=S)c3cc(C)cc1c32 | 14.6% | 3.6% | ? | -7.9% | -67.8* | ?
FC(F)Oc1ccc(NC(=S)NNc2ccnc3cc(Cl)ccc23)cc1 | 0.5% | 11.0% | 3.98µM* | ? | -87.8* | 8.28µM*
CN(CC(=O)Nc1c(Cl)cccc1Cl)C(=O)C1CSC2(C)CCC(=O)N12 (stereo unspecified) | 5.0% | 2.8% | 8.3% | -17.4% | -0.2 | 1.5%
COc1ccc(-c2nc(C#N)c(NCCCn3ccnc3)o2)cc1OC | -4.8% | 1.1% | ? | nt | 121.5 | ?
CCC(C(=O)NNC(=O)c1cnccn1)c1ccccc1 (stereo unspecified) | 2.8% | -0.5% | 6.5% | ? | -29.1 | ?
CC(c1ccccc1)C1C(C#N)=C(N)OC2=C1C(=O)CC(C)(C)C2 (stereo unspecified) | -0.8% | -25.6% | 4.5% | ? | -64.8* | -9.2%
COc1ccc(NC(=S)NC(=O)CC(C)C)c(OC)c1 | -0.2% | 39.8µM* | ? | i | -24.6 | 25.5%[5.75 µM]
COC(=O)CSc1nnc([C@H](Cc2ccccc2)NC(=O)OC(C)(C)C)o1 | 0.0% | 0.0% | 14.9% | -21.6% | -8.6 | ?
COc1ccc(Cl)cc1C(=O)Nc1cccnc1 | 0.3% | 3.0% | ? | 1.0% | 29.5 | 24.1%
C(=NCc1ccccc1)N1c2ccccc2-n2cccc2C1CCc1ccccc1 (stereo unspecified) | nt | nt | nt | nt | 53.0 | nt
COc1ccc(NC(=O)CSc2nccn2Cc2ccco2)cc1OC | 0.9% | -6.3% | -27.5% | 17.4% | 58.5 | 64.8%
O=C(c1cc2ccccc2oc1=O)N1CCN(CCc2ccccc2)CC1 | 1.2% | -21.8% | 5.6% | 9.28µM* | 22.6 | 6.5%
COC(=O)c1ccccc1NC(=O)CCC(=O)N1CC(C)Oc2ccc(C)cc21 (stereo unspecified) | ? | 1.3% | -29.9% | 32.7% | -13.2 | 23.5%
COc1cc(Nc2c3ccccc3nc3ccccc23)cc(OC)c1OC | -1.0% | -2.3% | ? | ? | -32.2 | 7.38µM*
COc1ccc2oc3cc(C)[n+]([O-])c(-c4ccc(Cl)cc4)c3c2c1 | -17.0% | 0.5% | ? | ? | -90.9* | -4.2%
COc1ccc(N2CCN(C(=O)c3ccc(CNS(=O)(=O)c4ccc(C)cc4)cc3)CC2)cc1 | -1.2% | 3.4% | 12.6µM* | ? | ? | ?
SMILES | SARS PLpro yeast | Sm TGR inh | HCV inh | Pf growth 96h | HCMV inh | Pf growth 48h
Cc1cccc(C)c1OCc1cc(C(=O)NCC2CC2)no1 | -6.8% | -10.2% | -21.6% | 14.7µM* | 7.7 | ?
CC(=O)c1ccc(S(=O)(=O)N2CCN(C(=O)c3ccc(COc4ccccc4)o3)CC2)cc1 | -0.7% | -5.3% | ? | ? | -60.6* | ?
Cc1cc(/C=c2/sc3nc4ccccc4n3c2=O)c(C)n1-c1ccccn1 | 0.9% | -6.2% | ? | -9.0% | -101.3* | 59.3%
O=c1[nH]c2cc([N+](=O)[O-])c(NCCO)c([N+](=O)[O-])c2[nH]1 | 0.3% | 4.4% | -4.7% | -3.1% | -16.5 | 26.6%
COc1cccc(CNC(=O)CN2C(=O)CCn3nc(-c4cn(C)c5ccccc45)cc32)c1OC | nt | 15.8µM* | nt | nt | 7.9 | nt
COc1ccccc1NS(=O)(=O)c1cc(NC(=O)c2ccc(=O)[nH]c2)ccc1N1CCOCC1 | -4.3% | -0.9% | ? | 11.7µM* | -14.1 | ?
COc1cccc2sc(NN)nc12 | -13.5% | 14.2% | -3.1% | ? | 29.1 | -18.8%
CCc1cc(=O)n2c([nH]c3ccccc32)c1C#N | -23.2% | -16.8% | 12.6% | nt | 43.9 | -0.5%
O=C(NNc1ccccc1)OCc1ccccc1 | nt | nt | nt | nt | 31.8 | nt
Cc1cc(OCC(=O)OCC(=O)NCc2ccco2)ccc1Cl | 4.8% | 8.7% | -5.4% | 27.2% | -34.6 | ?
Cc1cccc(C)c1OCc1cc(C(=O)NCC2COCCO2)no1 (stereo unspecified) | 2.8% | -16.1% | -0.1% | -4.7% | 49.6 | 17.6%
CCCCOC(=O)c1ccc(NC(=O)CSc2nc3c(c(=O)[nH]2)CCC3)cc1 | nt | 7.7% | nt | nt | -8.5 | nt
CCC1(C)NC(=O)N(CC(=O)Nc2sc3c(c2C(=O)OC)CCCCC3)C1=O (stereo unspecified) | 0.2% | -0.9% | ? | 1.5% | -12.0 | 17.7%
CC1=Nc2cc(C(=O)NCCc3ccc(Cl)cc3)ccc2Sc2ccc(C)cc21 | nt | -2.3% | nt | nt | -65.3* | nt
CCOC(=O)c1c(NC(=O)CSc2nnc(-c3c[nH]c4ccccc34)n2CCOC)sc2c1CCCC2 | 0.4% | -11.9% | 11.2µM* | 9.28µM* | ? | 7.38µM*
O=C(NCCCn1ccnc1)C(=O)NCc1ccc(Cl)cc1 | -2.4% | 0.0% | 12.6% | -19.8% | 17.0 | -28.2%
CC1CCCN(CCCNC(=O)C2CC(=O)N(c3ccc(F)c(Cl)c3)C2)C1 (stereo unspecified) | -1.3% | -27.4% | ? | 7.8% | 33.3 | 14.7µM*
O=C1C(=O)N(Cc2cccnc2)C(c2cccc([N+](=O)[O-])c2)/C1=C(\O)c1ccc2c(c1)OCCO2 (stereo unspecified) | -0.1% | -5.1% | 22.4% | ? | -30.5 | 4.5%
COc1ccc2cc(/C=N/NC(=O)CN(c3ccccc3OC)S(=O)(=O)c3ccccc3)c(Cl)nc2c1 | nt | nt | nt | nt | 0.0 | nt
Cc1ccc(C(=O)Nc2sc3c(c2C(=O)O)CCCCC3)o1 | -16.4% | -12.0% | 11.3% | ? | 40.5 | -11.7%
